The values below come from PubChem BioAssay (Tox21).

Molecules are shown by their SMILES. Calls of active or inactive are those of the source. A call without a number means that no potency is given here. Calls follow the shape of the dose curve; as a rule, active = well fitted activation curve with a large enough effect in the repeat runs; inconclusive = weak or mixed curves; inactive = flat fitted curve, though single readings scatter.

Sequence of KiSS-1 receptor (Homo sapiens) (Q969F8 whole entry, looked up): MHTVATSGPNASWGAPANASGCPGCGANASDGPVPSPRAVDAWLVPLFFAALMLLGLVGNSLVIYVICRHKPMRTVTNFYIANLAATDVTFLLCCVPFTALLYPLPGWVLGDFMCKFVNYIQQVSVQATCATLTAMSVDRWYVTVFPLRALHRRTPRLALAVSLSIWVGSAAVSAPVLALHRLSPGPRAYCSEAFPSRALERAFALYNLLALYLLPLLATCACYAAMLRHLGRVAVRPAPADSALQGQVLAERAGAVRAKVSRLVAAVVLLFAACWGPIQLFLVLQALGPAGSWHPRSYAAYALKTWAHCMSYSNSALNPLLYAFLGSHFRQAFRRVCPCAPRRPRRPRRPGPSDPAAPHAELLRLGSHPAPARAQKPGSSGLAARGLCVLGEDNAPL

This assay deals with KiSS-1 receptor (Homo sapiens) (UniProt Q969F8). Briefly: Human kisspeptin (KISS1R) small molecule agonists, calcium flux assay in KISS1R-HEK293 cells (AID 1920064). As to conditions: KISS1R-HEK293, calcium flux fluorescence, agonist; series mostly up to 76.8 µM; activation: at the top concentration. An excerpt:
National Center for Advancing Translational Sciences [NCATS]
Division of Preclinical Innovation [DPI]
U.S. Environmental Protection Agency [EPA]
National Institutes of Environmental Health Sciences [NIEHS]
National Toxicology Program [NTP]
U.S. Food and Drug Administration [FDA]
Kisspeptin and its receptor KISS1R play key roles in mammalian reproduction due to their involvement in the onset of puberty and control of the hypothalamic-pituitary-gonadal axis such as regulates GnRH release from the hypothalamus. The kisspeptin/KISS1R system also plays a direct role in peripheral organs (including the ovary, testis, uterus, and placenta) and is implicated in reproductive diseases such as miscarriage and polycystic ovary syndrome (PCOS). Abnormal KISS1R activity is associated with abnormal puberty, infertility, endometriosis, and hormone-dependent tumors. The KISS1 receptor (KISS1R, also called GPR54), a G-protein-coupled receptor (GPCR), acts (through phospholipase C) to increase intracellular inositol trisphosphate and then release intracellular calcium stores. Cell-based KISS1R-HEK293 assay is using HEK293 cells that have been genetically engineered to express the human KISS1R, which activity can be measured by calcium signaling. A compound/drug can activate (agonist) KISS1R that can be monitored by levels of intracellular calcium.
KISS1R-HEK293 cells developed by Codex Corp contain human KISS1R gene, which was stably integrated into HEK 293 cells. The compound activation can be detected by fluorescence intensity via calcium flux assay. This cell line has been used to screen the Tox21 10K compound library to identify agonists of KISS1R.
KISS1R-Hek293 cells were dispensed at 1500 cells/4uL/well in 1536-well black wall/clear bottom plates using a multidrop dispenser. After the assay plates were incubated at a 37 C/5% CO2 incubator for 18 hours, 4 microL of Calcium Dye Solution was added to each well. The plates were incubated at 37 C for 1 hour. And then 23 nL of compounds dissolved in DMSO, positive controls, or DMSO only was transferred to the assay plate by a pin tool station. The fluorescence intensity in the plates was measured using FDSS 7000EX kinetic plate reader with a filter set of Ex/Em=480/540 for 3 min at 1 sec intervals. Each test compound was measured at 15 concentrations and in triplicates.
In the case of `CNc1cnn(-c2cccc(C(F)(F)F)c2)c(=O)c1Cl`, the Potency result was “inactive”.
For the compound `CCN(CC)CCN1C(=O)CN=C(c2ccccc2F)c2cc(Cl)ccc21`, the “activation” value is 1.62% [at 35.3 µM] (inactive).
Consider `CC(C)C#N`, for which the Potency entry was “inactive”.
The same measure, in the same setting: the entry for `CC(C)(Cl)Cl` is “inactive”.
Still for that read-out and setting: the value for `CN1C(=O)CN=C(c2ccccc2)c2cc(Cl)ccc21` was “inactive”; that for `O=C(O)C(F)(F)C(F)(F)C(F)(F)C(F)(F)C(F)(F)C(F)(F)C(F)(F)F` was “inactive”.
Still for that read-out and setting: the entry for `ClC1=C(Cl)C2(Cl)C3C(Cl)C=CC3C1(Cl)C2(Cl)Cl` (stereo not given) is “inactive”.
On to `Clc1nc(Cl)nc(Nc2ccccc2Cl)n1`, for which the “activation” value was 0.172% (inactive).
As to `CCNc1nc(Cl)nc(NCC)n1`, the Potency result is “inactive”.
Still for that read-out and setting: the entry for `Clc1cccc(C(Cl)(Cl)Cl)n1` is “inactive”; for `CC(C)c1ccc(CO)cc1` it is “inactive”.
On to `Brc1c(Br)c(Br)c(Br)c(Br)c1Br`, for which the activation was -5.73% [at 6.97 µM] (inactive).
Take `COc1cc(OC)nc(Oc2cccc(Oc3nc(OC)cc(OC)n3)c2C(=O)O)n1`: the “activation” value is 1.26% (inactive).
Same read-out and setting: the figure for `CC(=[OH+])/C=C(/C)[O-].CC(=[OH+])/C=C(\C)[O-].CC(=[OH+])/C=C(\C)[O-].[Fe]` is 1.45% (inactive).
For the compound `CC1CN1` (stereo not given), the “activation” value was -0.439% (inactive).
`O=[N+]([O-])c1ccccc1O`: the Potency result is “inactive”.
Same read-out and setting: the entry for `CCOP(=O)(OCC)SCCSCC` is “inactive”.
Consider `CC(C)c1ccc(O)cc1`, for which the “activation” value was -0.335% (inactive).
As to `CC(C#N)CCC#N` (stereo not given), the Potency result was “inactive”.
On the same count and under the same terms, the entry for `Oc1ccccc1-c1ccccc1` is “inactive”; for `C[N+](C)(C)C` it is “inactive”.
On to `CCC(=O)O[C@@H]1C=C2CCC3C(CCC4(C)C3CC[C@@H]4OC(=O)CC)C2CC1` (stereo not given in full), for which the “activation” value is 2.33% [at 35.3 µM] (inactive).
Still for that read-out and setting: the figure for `CCCC[N+]1(C)CCCC1` (tested in a mixture with another compound) is 36% (inactive).
Consider `C=C(C)[C@H]1Cc2c(ccc3c2O[C@@H]2COc4cc(OC)c(OC)cc4[C@@H]2C3=O)O1`, for which the Potency result is “inactive”.
For the compound `O=C(O)C(F)(F)C(F)(F)C(F)(F)C(F)(F)C(F)(F)C(F)(F)F`, the “activation” value is 0.174% (inactive).
On the same count and under the same terms, the figure for `C=CCSSCC=C` is 0.789% (inactive).
For the compound `O=C(O)c1cc(Cl)ccc1Cl`, the “activation” value was 1.73% (inactive).
Same read-out and setting: the figure for `Nc1nc(=S)[nH][nH]1` is -0.136% (inactive).
For the compound `CCC[N+](=O)[O-]`, the Potency entry is “inactive”.
Still for that read-out and setting: the value for `Cc1cc(C)cc(C)c1` was “inactive”.
With `CO[C@@H]1[C@H](OC(=O)NC(=O)CCl)CC[C@]2(CO2)[C@H]1[C@@]1(C)O[C@@H]1CC=C(C)C`, the activation is 0.453% [at 15.8 µM] (inactive).
Take `CC(Cl)(Cl)C(=O)O`: the Potency entry was “inactive”.
As to `Cc1ccc2c(C)cccc2c1`, the “activation” value was -5.69% (inactive).
Still for that read-out and setting: the value for `COC(=O)c1cncn1C(C)c1ccccc1` (stereo not given) was 15% [at 35.3 µM] (inactive).
On the same count and under the same terms, the figure for `ClCC(Br)CBr` (stereo not given) is -3.49% (inactive).
For the compound `CCCCn1cc[n+](C)c1C`, the Potency entry is “inactive”.
Still for that read-out and setting: the entry for `Nc1ccc(Cl)c(Cl)c1` is “inactive”.
`NC(=O)OCCCc1ccccc1`: the “activation” value is -1.62% [at 35.3 µM] (inactive).
In the case of `C=CC(=O)OCCCCCC(C)C`, the Potency result was “inactive”.
Consider `CCCCCCI`, for which the “activation” value is -0.486% (inactive).
